# From PubChem BioAssay
# KB-V1 MDR tox: kills drug-selected multidrug resistant KB-V1 cells. KB-V1 MDR cells viability, CellTiter-Glo, 72 h. Potency, µM (titrated, usually from 46.1 µM), hits mostly cytotoxic. 3.4% of 400,000 active. AID 1347076; further: on the % scale 0 is the no-effect control and ±100 the full control effect; nearly all actives have a fitted effect of over 60% in size
#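 Cytotoxicity toward P-gp-expressing KB-V1 cells was determined as loss of CellTiter-Glo luminescence after 72 h at 37 degrees C. Compounds were tested in quantitative HTS format across a concentration range, with curves fitted to normalized data.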
# SW480 rereplic: inducers of DNA re-replication in SW480 colon cancer cells; SW480 DNA re-replication, Hoechst DNA content imaging, 48 h; Potency, µM (doses to about 46.1 µM), inactives show top-dose re-replication activation, actives largely listed as activators; 1.8% of 340,000 active; further: % of control where 0% means no effect; nearly all actives have a fitted effect of over 55% in size
#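 Hoechst fluorescence of nuclei (405 nm excitation, 500-530 nm emission) measured by plate-scanning imager after 48 hr compound exposure at 37 C; re-replication scored as increased number of nuclei with elevated intensity.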
# MCF10A rerep: DNA re-replication induction in MCF 10a cells; 2.9% of 350,000 active; Potency, µM (series often up to 46.1 µM), for the others: top-dose activity, positive = re-replication, actives largely listed as activators; MCF 10A DNA re-replication, Hoechst nuclear intensity, 48 h; AID 624296; further: % of control where 0% means no effect; nearly all actives have a fitted effect of over 50% in size
# KB-3-1 tox: kills parental KB-3-1 adenocarcinoma cells; 1.4% of 400,000 active; Potency, µM (series often up to 46.1 µM), actives largely listed as cytotoxic; KB-3-1 viability, CellTiter-Glo ATP luminescence, 72 h; further: on the % scale 0 is the no-effect control and ±100 the full control effect; nearly all actives have a fitted effect of over 60% in size
#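 Parental KB-3-1 adenocarcinoma cells in phenol-red-free DMEM with 10% FBS were pin-treated with compounds at several concentrations, incubated 72 h at 37 °C, and viability read by CellTiter-Glo luminescence; concentration-effect curves were fitted after normalization.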
# HT1080 IDH1KD tx: HT-1080 IDH1 knockdown cell toxicity (counter line) | HT-1080 IDH1 knockdown viability, ATP luminescence, 48 h | Potency, µM (titrated, usually from 46.1 µM), without a hit: at the highest dose activity, negative = toxicity, most hits filed as cytotoxic | 2% of 360,000 active;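 further: 0% = DMSO wells and -100% = cell-free medium wells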
#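 Using the IDH1-knockdown HT-1080 line run in the same batch and compound series as the NT line, viability after 48 h at 37 °C was determined by CellTiter-Glo luminescence and expressed as % activity.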
# HT1080-NT tox: kills 2HG-producing HT-1080-NT fibrosarcoma cells; HT-1080-NT fibrosarcoma viability, CellTiter-Glo ATP luminescence, 48 h; Potency, µM (doses to about 46.1 µM), for inactives: top-dose activity, negative = less viability, usual class: cytotoxic; 1.6% of 360,000 active;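 further: NT is the 2HG producing partner of a matched IDH1 knockdown line; 0% = DMSO-treated cells and -100% = media-only wells without cells; nearly all actives have a fitted effect of over 55% in size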
#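 A 48-hour cytotoxicity screen used HT-1080-NT cells plated 2 hours before compound delivery. ATP-based CellTiter-Glo luminescence measured viability, normalized to DMSO and no-cell controls.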
# Active calls of the source: *; i = inactive; ? = inconclusive; . = no result shown; ! = not confirmed by another sample; [ ] = dose if it differs, or a comment. Most compounds without a hit are left out; they make up all but 8% or so of the library. The call rests on the fitted dose curve; in most records, active means well fitted curve in the direction sought with a large enough effect; inconclusive means small, poorly fitted or top-dose-only effect, or another doubt; inactive means no such curve, though single readings can be large; an effect the other way counts as inactive or inconclusive. Potency means the concentration at half of the fitted maximal effect.
SMILES,KB-V1 MDR tox,SW480 rereplic,MCF10A rerep,KB-3-1 tox,HT1080 IDH1KD tx,HT1080-NT tox
Cc1cccc(-c2noc(CN(C(=O)COc3ccc(C(C)C)cc3)C(C)C)n2)c1,i,.,.,i,.,.
CC(=O)Nc1ccc(OCc2cccc([N+](=O)[O-])c2)cc1,i,-8.6%,0.0%,i,-0.6%,20.8%
CCN(CC)CCCNc1ccc2ncn3c4ccc(O)cc4c(=O)c1c23,?,7.31µM*,?,23.1µM*,?,-24.1%
CCN(CC)P(=O)(Nc1cccc(C(F)(F)F)c1)c1ccc(N(C)C)cc1NC(=O)c1ccco1 (stereo not drawn),i,-0.6%,0.82µM*,i,-17.2%,-6.8%
CCN1CC2=C(OC(N)=C(C#N)C2c2cccs2)/C(=C\c2cccs2)C1 (stereo not drawn),i,-0.1%,-0.5%,i,?,22.4µM*
C=CCn1c(Cc2cccc3ccccc23)n[nH]c1=S,18.4µM*,?,-0.9%,i,-4.3%,-9.6%
O=C(Cc1ccc(-c2ccccc2)cc1)NNC(=S)NCc1ccco1,8.2µM*,1.4%,?,i,-8.1%,-13.9%
COc1ccc(/C=N/NC(=O)c2csc(-n3nc(C)cc3C(F)(F)F)n2)cc1,i,?,?,7.31µM*,1.4%,-7.8%
O=C(CN1CCN(CC(=O)Nc2ccc3c(c2)OC2(CCCCC2)O3)CC1)Nc1cccc(F)c1,5.8µM*,8.0%,?,i,-21.8%,-5.1%
CC(Oc1ccc(Cl)cc1Cl)C(=O)NNC(=O)c1ccncc1 (stereo not drawn),i,-1.3%,-1.2%,i,-7.2%,?
O=C(NCCN1C(=O)S/C(=C\c2ccc(OC(F)F)cc2)C1=O)[C@@H]1CCCN1C(=O)c1cccs1,?,17.2%,-2.8%,i,5.1%,13.1%
CCCCOc1cc(C(=O)NCCN(CC)CC)c2ccccc2n1,?,-48.6%,11.6µM*!,i,?,?
O=c1[nH]c(=O)c2nc3c4ccccc4c4ccccc4c3nc2[nH]1,i,?,2.59µM*,i,-9.3%,-4.8%
CC(C)c1ccc2c(c1)CC[C@H]1[C@](C)(CN)CCC[C@]21C,?,?,4.2%,?,20.6µM*!,18.4µM*
CC(C)C[C@H](NC(=O)c1nc[nH]c1C(=O)NCc1ccc(CNC(=O)OC(C)(C)C)cc1)C(=O)OC(C)(C)C,?,-16.7%[9.22 µM],-3.8%,i,?,-10.7%
COCc1ccc(C(=O)NCC2(N3CCCCC3)CCCCC2)cc1,i,0.7%,14.1%,i,20.9%,?
COc1cc(C(=O)NCc2ccc(C)cc2)ccc1OC(F)F,23.1µM*,4.6%,0.7%,i,-5.0%,3.3%
N#CC1=C(N)Oc2c(O)cc3ccccc3c2C1c1ccsc1 (stereo not drawn),?,?,?,?,14.6µM*,20.6µM*
CCOC(=O)C(=O)Nc1ccc(S(=O)(=O)Nc2nccs2)cc1,?,?,-3.6%,i,8.6%,-0.2%
COc1ccc(OC)c(CN2CCN(CCc3ccccc3)C(CCO)C2)c1 (stereo not drawn),i,-12.8%,1.3%,i,-0.1%,6.3%
CC(NC(=O)/C(C#N)=C/c1cccs1)c1ccccc1 (stereo not drawn),i,-4.5%,0.8%,i,-20.5%,0.0%
Cc1ccc2c(=O)c(C(=O)c3cccc(Cl)c3)cn(CC(=O)Nc3ccc4c(c3)OCCO4)c2n1,i,.,.,i,.,.
Cc1ccc(-c2n[nH]c(=S)n2Cc2ccccc2)cc1,?,?,12.6%,i,?,?
Cc1ccsc1C(=O)NCCC(c1ccccc1)c1ccccc1,i,7.4%,?,i,-0.1%,-8.1%
CCCCCCCCN1[C@@H](CC(=O)O)c2cc(C(F)(F)F)ccc2S1(=O)=O,i,?,21.8%,i,-14.2%,-8.2%
SMILES,KB-V1 MDR tox,SW480 rereplic,MCF10A rerep,KB-3-1 tox,HT1080 IDH1KD tx,HT1080-NT tox
CCCCSc1nc(N)c(C#N)c(-c2cccs2)c1C#N,?,4.4%,?,?,?,?
COc1cc([C@@H]2c3cc4c(cc3[C@@H](O[C@@H]3O[C@@H]5CO[C@@H](C)O[C@H]5[C@H](O)[C@H]3O)[C@H]3COC(=O)[C@H]23)OCO4)cc(OC)c1O,i,2.31µM*,?,16.4µM*,?,-12.6%
Cc1ccc2c(c1)c1c3n2CCN(C(=O)C2CC2)C3CCC1 (stereo not drawn),i,-4.0%,2.2%,i,8.4%,-1.6%
Cc1ccc(C(=O)c2oc3ccccc3c2NC(=O)COc2ccc(C(C)(C)C)cc2)cc1,i,.,.,i,.,.
CC1(C)N=C(N)N=C(N)N1c1ccc(CCCCc2ccccc2)cc1,i,.,.,?,0.731µM*,?
CCOC(=O)c1sc2nc(C)nc(NCc3ccc(Cl)cc3)c2c1C,?,7.4%,15.0%,?,?,?
N#CC1=C(N)Oc2c(ccc3ccccc23)C1c1cccs1 (stereo not drawn),5.01µM*,0.562µM*,?,0.891µM*,1.26µM*,2µM*
O=C(NC1CC1)c1cccc(S(=O)(=O)N2CCOCC2)c1,i,-1.3%,-2.7%,i,-3.5%,-0.2%
CCCCCCCCCCn1c2c(c(=N)c3c1CCC3)CCC2,i,?,?,?,?,1.03µM*
O=C(NCC(c1cccs1)N1CCOCC1)c1cn(-c2ccccc2)nc1-c1ccccc1 (stereo not drawn),23.1µM*,-8.2%,-1.4%,i,-0.3%,-1.9%
O=C(COC(=O)c1cccc(S(=O)(=O)N2CCCC2)c1)Nc1ccccc1C(F)(F)F,i,4.61µM*,6.4%,i,6.8%,-0.5%
C#CCOc1c(Br)cc(C2C(C(=O)OC)=C(C)NC3=C2C(=O)c2ccccc23)cc1OCC (stereo not drawn),?,.,.,4.61µM*,.,.
COC(=O)CSC1=C(C#N)C(c2ccccc2)CC(=O)N1 (stereo not drawn),18.4µM*,?,?,?,-28.9%,?
CC(Sc1ncnc2sccc12)C(=O)Nc1ccc(S(=O)(=O)N2CCOCC2)cc1 (stereo not drawn),23.1µM*,-4.8%,-7.0%,i,-1.8%,-5.2%
Cn1cc(S(=O)(=O)c2ccccc2)c(=O)c2cc(F)c(N3CCCC3)cc21,i,.,.,i,.,.
COc1ccc(CC2(CO)CCN(CC3=Cc4cc(Cl)ccc4OC3)CC2)cc1,i,?,23.1µM*,?,23.1µM*,14.6µM*
Cc1nnc(SCC(=O)NCC2COc3ccccc3O2)s1 (stereo not drawn),i,-5.7%,-2.4%,i,4.1%,5.3%
O=C(Nc1cccc(C(F)(F)F)c1)c1cc(-c2ccc(Cl)s2)nc2ccccc12,i,.,.,i,.,.
